Screens as filed in PubChem.
Rows were chosen to be rich in hits. Some 2.8% of all compounds tested hit in one or more screens of this group.
PME-1 inh: blocks human protein phosphatase methylesterase 1; Q9Y570; recombinant PME-1, FP-Rh probe fluorescence polarization; inhibition, % at 5.9 µM; 320,000 tested, 0.53% active; AID 2130;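 active = inhibition above the campaign mean of all compounds plus 3 SD, cut at about 26% in these data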;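 also: competitive labeling of PME-1 active site by serine hydrolase directed probe; 0% = PME-1 with DMSO and 100% = wells lacking PME-1 enzyme; inhibitors block probe labeling so polarization falls and inhibition rises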
Target sequence (Q9Y570 whole entry, looked up): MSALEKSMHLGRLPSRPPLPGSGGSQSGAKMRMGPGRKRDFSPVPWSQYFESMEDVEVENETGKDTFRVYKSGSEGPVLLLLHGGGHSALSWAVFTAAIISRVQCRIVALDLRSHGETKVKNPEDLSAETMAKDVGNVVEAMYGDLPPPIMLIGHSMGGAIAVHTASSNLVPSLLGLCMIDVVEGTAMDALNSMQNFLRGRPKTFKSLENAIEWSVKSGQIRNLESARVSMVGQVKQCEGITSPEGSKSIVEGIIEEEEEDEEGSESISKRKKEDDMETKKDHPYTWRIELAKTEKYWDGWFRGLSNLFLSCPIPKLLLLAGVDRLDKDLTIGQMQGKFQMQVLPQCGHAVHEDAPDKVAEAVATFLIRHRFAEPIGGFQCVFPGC
PAFAH1B3 inh: PAFAH1B3 (human) inhibition | inhibition, % at 3.39 µM | recombinant PAFAH1B3, FP-rhodamine probe, fluorescence polarization | 340,000 tested, 0.28% active | Q15102 | AID 492972;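 active = inhibition above the screen-wide average of all tested compounds plus 3 SD, cut at about 25% in these data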;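 also: 0% = enzyme with DMSO only and 100% = wells lacking PAFAH1B3 protein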
Target sequence (Q15102 whole entry, looked up): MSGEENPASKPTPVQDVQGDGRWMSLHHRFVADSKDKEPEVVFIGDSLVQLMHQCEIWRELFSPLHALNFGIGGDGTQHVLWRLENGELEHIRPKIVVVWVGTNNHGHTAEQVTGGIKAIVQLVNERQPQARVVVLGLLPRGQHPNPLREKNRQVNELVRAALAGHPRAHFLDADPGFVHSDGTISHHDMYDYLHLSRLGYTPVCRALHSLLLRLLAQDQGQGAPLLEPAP
pPAFAH FP inh: inhibitors of human plasma PAF acetylhydrolase (pPAFAH); inhibition, % at 3.39 µM; Q13093; recombinant pPAFAH, FP-rhodamine probe fluorescence polarization; 330,000 tested, 1.5% active; AID 463082;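 active = inhibition above the mean inhibition across the screen plus 3 SD, cut at about 25% in these data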;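 also: inhibitors block binding of the rhodamine activity-based probe so polarization drops; 0% = enzyme with DMSO and 100% = wells lacking pPAFAH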
Fam108B inh: Fam108B inhibition, counter-screen for RBBP9 inhibitors. 300,000 tested, 0.33% active. recombinant Fam108B, FP-Rh probe fluorescence polarization. inhibition, % at 9.51 µM;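 active = inhibition above the screen mean inhibition plus 3 SD, computed separately per campaign, cut at about 18% in these data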;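 also: inhibitors lower polarization as less probe binds the enzyme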
PAFAH1B2 FP inh: inhibitors of human PAFAH1B2; P68402; 340,000 tested, 1.2% active; recombinant PAFAH1B2, FP-rhodamine activity probe, fluorescence polarization; inhibition, % at 3.39 µM;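 active = inhibition above the mean of all tested compounds plus 3 SD, cut at about 24% in these data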;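 also: 0% = enzyme with DMSO and 100% = wells lacking PAFAH1B2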
PAFAH2 FP inh: inhibitors of human PAFAH2. Q99487. recombinant PAFAH2, FP-rhodamine activity probe, fluorescence polarization. inhibition, % at 3.39 µM. 340,000 tested, 0.99% active. AID 492956;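 active = inhibition above the mean over all tested compounds plus 3 SD, cut at about 30% in these data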;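 also: inhibitors block probe labeling of enzyme so polarization drops; 0% = enzyme with DMSO and 100% = wells lacking PAFAH2 protein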
PAFAH2 FP conf: confirmation of human PAFAH2 inhibitors | shares compounds with PAFAH2 FP inh | recombinant PAFAH2, FP-rhodamine activity probe, fluorescence polarization | inhibition, % at 3.39 µM | 2,300 tested, 65% active | AID 493030;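 active = mean inhibition over three repeats above a set limit taken from the earlier primary screen, cut at about 30% in these data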;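 also: inhibitor blocks binding of rhodamine activity probe so polarization falls; 0% = enzyme with DMSO and 100% = wells lacking PAFAH2 protein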
Numbers without * were called inactive; . = not tested or not shown.

SMILES	PME-1 inh	PAFAH1B3 inh	pPAFAH FP inh	Fam108B inh	PAFAH1B2 FP inh	PAFAH2 FP inh	PAFAH2 FP conf
Cc1ccc(NC(=O)COC(=O)c2ccc(-n3nc(C)cc3C)cc2)c(F)c1	.	0	19	.	3	42*	43*
COC(=O)/C(=N\OCc1ccc(C#N)cc1)c1c(C)nn(C)c1C	2	10	-1	-1	6	-4	.
O=C(COC(=O)c1cnccn1)c1ccc(Cl)cc1	-1	0	0	-4	4	4	.
CCN(CC)S(=O)(=O)c1ccc(O)c(C(=O)OCC(=O)Nc2ccc(OC(F)(F)F)cc2)c1	-6	8	20	-10	-1	38*	28
COc1ccc(NC(=S)Nc2ccccc2)c(OC)c1	1	1	-1	3	0	164*	-1
O=C(COC(=O)C12CC3CC(CC(O)(C3)C1)C2)Nc1ccc(OC(F)F)cc1	.	10	.	.	4	45*	29
O=C(O/N=C1\CCS(=O)(=O)c2sccc21)C1CC1	10	2	7	1	-1	81*	84*
Cc1ccc(F)cc1NC(=O)COC(=O)c1ccc2ncsc2c1	-2	8	-3	.	-8	49*	54*
CCOC(=O)C1CCCN(C(=O)c2cc(-c3ccncc3)nc3ccccc23)C1 (configuration not stated)	4	6	4	0	2	2	.
O=C(CCNC(=O)c1ccccc1)OCC(=O)c1ccccc1	2	4	0	-2	7	33*	5
COC(=O)c1cc(OC)c(OC)cc1N1C(=O)CC(C)(C)CC1=O	-8	15	2	-3	7	-2	.
O=C1CCCC2=C1Sc1ccc(Cl)cc1N2	10	5	11	2	7	-1	.
CC1=NN(C(N)=S)C(=O)C1N=Nc1ccc(C)c(Br)c1 (configuration not stated)	3	11	4	11	8	42*	33*
CN(C)S(=O)(=O)c1ccc(C(=O)OCC(=O)Nc2ccc3c(c2)OCO3)cc1	1	5	4	.	2	-4	.
CC1(C)CC2CC(C)(CN2S(=O)(=O)c2ccccc2[N+](=O)[O-])C1 (configuration not stated)	.	6	2	.	12	4	.
COc1ccccc1NS(=O)(=O)c1cccc(NS(=O)(=O)c2cc(C(=O)O)ccc2OC)c1	.	6	0	.	4	0	.
CC1CCC(NC(=O)COC(=O)c2ccc3ncsc3c2)CC1 (configuration not stated)	-2	5	-7	.	1	83*	69*
O=C(NC1CCCC1)c1sc(=S)n2c1[nH]c(=O)c1ccccc12	8	22	15	16	22	39*	32*
CC1CCCN(CCCNC(=O)c2cn(C)c3ccc(S(=O)(=O)N(C)C4CCCCC4)cc3c2=O)C1 (configuration not stated)	11	1	4	1	-4	-1	.
Cc1cccc(/C(N)=N/OC(=O)c2cccs2)c1	-2	-2	4	0	4	45*	30*
S=C1NCN(Cc2ccco2)CN1	-1	5	-8	2	5	0	.
CC/C(=N/NC(=O)c1ccc(Br)cc1)c1ccc(OCCN2CCOCC2)cc1	4	7	1	1	5	3	.
COc1ccc(-c2n[nH]c(=S)n2Cc2ccccc2)cc1	-1	1	3	0	-1	2	.
CCN(CC)S(=O)(=O)c1cc(C(=O)OCC(=O)Nc2cccc(Br)c2)ccc1F	-47	-8	15	-31	-8	32*	22
NNC(=O)c1oc2nc(-c3ccccc3)cc(-c3ccccc3)c2c1N	5	16	6	7	5	6	.
SMILES	PME-1 inh	PAFAH1B3 inh	pPAFAH FP inh	Fam108B inh	PAFAH1B2 FP inh	PAFAH2 FP inh	PAFAH2 FP conf
O=C(COC(=O)c1cccs1)NCc1ccco1	-3	6	11	0	0	45*	29
CC(=O)Nc1cc(C(=O)OCC(=O)c2ccc(Cl)cc2Cl)ccc1C	0	9	0	-1	12	35*	21
C=CCNc1nc(C(=O)OCC(=O)Nc2cccc(SC)c2)cs1	.	9	.	.	4	62*	51*
COC(=O)C(/C=N/OCc1ccc([N+](=O)[O-])cc1)NC(=O)c1cccc(Cl)c1 (configuration not stated)	2	3	0	1	9	2	.
Cc1ccccc1N1CCN(C2=NC(=O)/C(=C\c3cccs3)S2)CC1	10	6	20	-4	1	41*	31*
Cc1cc(C)n2nc(C(=O)OCC(=O)c3ccc(F)cc3)nc2n1	-3	0	0	0	-2	4	.
Cc1cc(NCCCCCCCNc2cc(C)nc3cc([N+](=O)[O-])ccc23)c2ccc([N+](=O)[O-])cc2n1	.	18	.	.	0	9	.
O=C(O)/C(=C\c1ccc(Cl)c([N+](=O)[O-])c1)c1ccc(S(=O)(=O)N2CCCCC2)s1	0	14	18	-3	21	32*	8
O=C(OCc1nnc(-c2ccccc2)o1)C1=COCCO1	2	0	0	1	5	44*	31*
O=C(COC(=O)c1ccc2ncsc2c1)NCc1ccc(Cl)cc1	-2	2	1	.	5	39*	25
O=C1C=C(O)c2cccc3cccc1c23	0	6	4	-2	4	9	.
CC(C)[C@H](NC(=O)[C@H](Cc1ccccc1)n1c(=O)[nH]c2ccccc2c1=O)C(=O)N1CCC[C@H]1C(=O)O	1	6	5	-1	2	9	.
CC(=O)N1CCN(CCS(=O)(=O)c2ccc(Br)cc2)CC1	-2	5	0	.	4	10	.
O=C(COC(=O)CC1CCCCC1)Nc1c(Cl)cccc1Cl	14	3	20	.	7	38*	31*
O=C(O)c1cc(-c2ccc(/C=C3\NC(=O)N(c4ccccc4)C3=O)o2)ccc1Cl	-15	5	16	5	3	18	.
CSc1ccccc1NC(=O)COC(=O)c1ccccc1O	0	1	3	0	0	5	.
C/C=C/C(=O)OCC(=O)Nc1ccc(OC)c(Cl)c1	2	5	6	0	-3	39*	29
COc1ccc(NC(=O)COC(=O)C2CCCCC2)c([N+](=O)[O-])c1	2	1	6	2	4	30*	20
Cc1[nH]c2ccccc2c1SCc1nnc(SCc2ccc(Cl)cc2)n1C	6	5	9	0	23	30*	30*
COc1ccc(/C=N\NC(=O)c2ccc(=O)[nH]n2)cc1O	-1	1	2	8	-1	7	.
Cc1c2ccccc2nc2ccccc12	-2	3	0	5	5	3	.
